# Results taken from PubChem BioAssay (EPA / NIEHS).
# “And” between values parts separate entries of the source, which are not always exact repeats. Equal entries are not always repeated. Some compounds were tested as several samples or in several runs, with calls that do not always agree. The source made the active and inactive calls. The calls were made as follows: active = hit-call score of the fitted dose curve at least 0.9, where 1 is the maximum; inactive = score below 0.9.
# Test: BSK_3C_TissueFactor: BioMAP Diversity Plus: 3C Assay for Tissue Factor Biomarker Activity (AID 2282997)
# Details: BioMAP 3C HUVEC, tissue factor biomarker readout; actives raise or lower the signal
# Experimental: BSK_3C is a cell-based, multiplexed-readout assay that uses umbilical vein endothelium, a human vascular primary cell, with measurements taken at 24 hours after chemical dosing in a 96-well plate.BSK_3C_TissueFactor is an assay component measured in the BSK_3C assay. It measures Tissue Factor antibody related to regulation of gene expression using ELISA technology.Data from the assay component BSK_3C_TissueFactor was analyzed into 1 assay endpoint. This assay endpoint, BSK_3C_TissueFactor, was analyzed with bidirectional fitting relative to DMSO as the negative control and baseline of activity. Using a type of binding reporter, gain or loss-of-signal activity can be used to understand changes in the signaling as they relate to the gene F3. Furthermore, this assay endpoint can be referred to as a primary readout, because this assay has produced multiple assay endpoints where this one serves a signaling function. To generalize the intended target to other relatable targets, this assay endpoint is annotated to the cytokine intended target family, where the subfamily is coagulation factor.
# The levels of cell surface (or secreted, indicated by the prefix "s") biomarker endpoints were measured by ELISA. Overt cytotoxicity to cells in confluent adherent cultures (all systems other than the BT system) was assessed by measuring total protein levels using sulforhodamine B (SRB) staining in parallel cultures at the time of biomarker measurements, indicated as SRB endpoints. For proliferation assays for adherent cell types, individual cell types are cultured at sub-confluence and relative cell numbers quantified by SRB staining at time points optimized for each system (48 h: 3C and CASM3C systems; 72 h: BT and HDF3CGF systems; 96 h: SAg system). SRB was performed by staining cells with 0.1% SRB after fixation with 10% TCA and reading wells at 560 nm.Viability and proliferation of PBMC (T cells) was quantified by Alamar Blue reduction for the SAg and BT systems. For PBMC viability (referred to as PBMC Cytotoxicity within the assay endpoint names), cells were plated (75,000/well in a 96-well plate) and then chemical samples added for 1 h before addition of activators, SEB and TSST-1 (20 ng/mL final concentration each). Cells were incubated for 90 h. Then, Alamar Blue (20 uL/well) (Invitrogen, Cat DAL1100) was added for 6 h, and the plates were read with a fluorescence microplate reader at 546/580 nm (excitation/emission). For PBMC proliferation, cells were plated and activated as above but incubated for only 16 h prior to addition of Alamar Blue. Plates were read after 6 h.
Compound,outcome,AC50
CN(C)c1nc(=O)n(C2CCCCC2)c(=O)n1C,inactive,
Cc1cccc(C)c1N,inactive,
Oc1ccc(Cl)cc1Cl,inactive,
CCCCCCOC(=O)c1ccccc1C(=O)OCCCCCC,inactive,
NS(=O)(=O)C(F)(F)C(F)(F)C(F)(F)C(F)(F)C(F)(F)C(F)(F)C(F)(F)C(F)(F)F,,30.2 µM (active) and 49.5 µM (active) and 52.9 µM (active)
c1ccc(-c2ccccc2)cc1,inactive,
CCCCCCCCCc1ccc(O)cc1,,16.1 µM (active)
CO/C=C(/C(=O)OC)c1ccccc1COc1cccc(C(F)(F)F)n1,,10.4 µM (active)
O=C(O)C(F)(F)C(F)(F)C(F)(F)C(F)(F)C(F)(F)C(F)(F)C(F)(F)C(F)(F)C(F)(F)F,inactive,51.8 µM (active) and 50.7 µM (active)
c1cc2ccc3cccc4ccc(c1)c2c34,,5.47 µM (active)
Cc1ccc(O)c(C)c1,inactive,
O=C(NC(=O)c1c(F)cccc1F)Nc1cc(Cl)c(OC(F)(F)C(F)F)c(Cl)c1,,1.03 µM (active)
O=C(NC(=O)c1cc(F)c(F)cc1Cl)Nc1cc(F)ccc1N1CCC(C(=O)O)CC1,inactive,
C1CC2OC2CC1C1CO1 (stereo not given),inactive,
CCNc1nc(NC(C)C)nc(SC)n1,inactive,
N#Cc1ccc(N(CC(N)=O)CC(F)(F)F)cc1C(F)(F)F,inactive,
CC(C)(c1ccccc1)c1ccc(O)cc1,,30.5 µM (active)
ClC1=C(Cl)[C@]2(Cl)[C@@H]3[C@@H]4C[C@@H]([C@H]5O[C@@H]45)[C@@H]3[C@@]1(Cl)C2(Cl)Cl,inactive,
Cc1cc(-c2ccc(N)c(C)c2)ccc1N,inactive,

Compound,outcome,AC50
O=S(=O)(O)C(F)(F)C(F)(F)C(F)(F)C(F)(F)F,inactive,
ClC1=C(Cl)[C@]2(Cl)[C@@H]3[C@@H](Cl)[C@H]4O[C@H]4[C@@H]3C1(Cl)C2(Cl)Cl,inactive,
CC(c1ccc(O)cc1)(c1ccc(O)cc1)c1ccc(O)cc1,inactive,
O=C(N[C@H]1CN2CCC1CC2)c1cc2ccoc2cn1,inactive,
Cc1cc2c3c(c1)C(c1ccccc1)=N[C@@H](NC(=O)c1ccncc1)C(=O)N3CC2,inactive,
CCSC(=O)N(CC)C1CCCCC1,inactive,
CCOCCOC(C)=O,inactive,
CN(C)CCO,inactive,
Cc1ccccc1[N+](=O)[O-],inactive,
O=C(O)C(F)(F)C(F)(F)C(F)(F)C(F)(F)C(F)(F)C(F)(F)C(F)(F)C(F)(F)F,inactive,30 µM (active) and 46 µM (active)
CCC(=O)O[C@H]1CC[C@H]2[C@@H]3CCC4=CC(=O)CC[C@]4(C)[C@H]3CC[C@]12C,,31.4 µM (active)
Nc1ccc(-c2ccc(N)cc2)cc1,,3.97 µM (active)
Cc1ccccc1O,inactive,
CC(C)C(=O)OCC(C)(C)C(OC(=O)C(C)C)C(C)C (stereo not given),inactive,
Oc1ccc(C(c2ccc(O)cc2)(C(F)(F)F)C(F)(F)F)cc1,,35 µM (active)
C[C@]12CCC(=O)C=C1CC[C@@H]1[C@@H]2CC[C@@]2(C)[C@H]1CC[C@]2(C)O,inactive,
ClC(Cl)=C(c1ccc(Cl)cc1)c1ccc(Cl)cc1,,29.4 µM (active)
CCC(C)(CC)c1cc(NC(=O)c2c(OC)cccc2OC)on1,inactive,
O=C(O)C(F)(F)C(F)(F)C(F)(F)C(F)(F)C(F)(F)F,inactive,
